Structures are written as SMILES. Entries with a potency or affinity are not part of this list. A number with no mark means an inactive call.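 How the source made its calls: active means every repeat run showing a signal drop whose fitted half-maximal concentration is at most twice the top tested concentration; inconclusive means repeat runs disagree, or flat partial drop, or poor fit; inactive means the rest.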

A short description of this assay: general mammalian cell viability loss – activator set, cherry-pick, cytotoxicity control for miR-122 modulator project, dose response (AID 720690).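 Further: 0% = neutral control wells and -100% = MG132 cytotoxic control wells.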 Conditions: HEK293T viability, CellTiter-Glo luminescence, 48 h; series mostly up to 26 µM; activity change, negative = cytotoxicity: at the top concentration.
In the case of `Nc1nc(Cl)nc2c1ncn2[C@H]1C[C@H](O)[C@@H](CO)O1`, the “activity change, negative = cytotoxicity” value is -34.9%. Consider `C/C=C/c1ccc([C@@H]2[C@@H](CO)N(C(=O)C3CC3)[C@H]2CN(C)C(=O)CC2CC2)cc1`, for which the “activity change, negative = cytotoxicity” value was 5%. For `C/C=C/c1ccc([C@@H]2[C@@H](CO)N[C@@H]2CN(C(=O)C2CCC2)C(C)C)cc1`, the “activity change, negative = cytotoxicity” value is 5.16% [at 23.5 µM]. Consider `COc1cccc(NC(=O)C[C@@H]2CC[C@@H]3[C@@H](COc4ccc(NS(=O)(=O)c5cccc(F)c5)cc4C(=O)N3C)O2)c1`, for which the “activity change, negative = cytotoxicity” value was -6.79% [at 23.5 µM]. To `O=C(Nc1ccc(CN2CCOCC2)cc1)c1ccc(-c2ccc(Cl)cc2Cl)o1` belongs -16.3%. `COCC(=O)Nc1ccc2c(c1)C(=O)N(C)[C@H]1CC[C@@H](CC(=O)NC3CCCC3)O[C@H]1CO2`: the “activity change, negative = cytotoxicity” value was 9.16%. On to `CC(=O)N1[C@H](CO)[C@@H](c2ccccc2)[C@H]1CN(C(=O)NC(C)C)C1CCCC1`, for which the “activity change, negative = cytotoxicity” value was -6.13%. For `C/C=C/c1ccc([C@@H]2[C@@H](CN(C)C(=O)CC)N(C(=O)NC(C)C)[C@H]2CO)cc1`, the “activity change, negative = cytotoxicity” value is -10.7%. For the compound `CN1C[C@H]2[C@@H](c3ccccc31)[C@@H](CO)N2C(=O)C1CCOCC1`, the “activity change, negative = cytotoxicity” value is 3.96%.

For the compound `Cc1ccnc(Nc2nc(-c3c(C)nc4sccn34)cs2)c1`, the “activity change, negative = cytotoxicity” value is -39.7%. Turning to `CC(C)(C)c1cc(NCCCn2ccnc2)n2ncc(-c3ccc(Cl)cc3)c2n1`, the “activity change, negative = cytotoxicity” value is 2.97%. To `C/C=C/c1ccc2c(c1)O[C@H](CN(C)C(=O)c1cnccn1)[C@H](C)CN([C@H](C)CO)S2(=O)=O` belongs 8.36%.

As to `C[C@@H]1CN([C@H](C)CO)S(=O)(=O)c2ccc(C3=CCCC3)cc2O[C@@H]1CN(C)C(=O)c1cnccn1`, the “activity change, negative = cytotoxicity” value was 6.08%. For the compound `COc1ccc(C(=O)N2C[C@H]3[C@@H](c4ccccc42)[C@@H](CO)N3C(=O)Cc2ccccn2)cc1`, the “activity change, negative = cytotoxicity” value was -2.33%.

In the case of `O=C(Cc1cccnc1)N1[C@@H](CO)[C@@H]2c3ccccc3NC[C@@H]21`, the “activity change, negative = cytotoxicity” value was -12.6%.

Turning to `COC(=O)C[C@@H]1CC[C@@H]2[C@H](COc3ccc(NS(=O)(=O)c4ccc(F)cc4)cc3C(=O)N2C)O1`, the “activity change, negative = cytotoxicity” value is -7.83%. Take `CC(=O)N1[C@H](CO)[C@H](c2ccccc2)[C@@H]1CN(C(=O)c1ccc(F)cc1)C(C)C`: the “activity change, negative = cytotoxicity” value was 13.3% [at 23.5 µM].

As to `Cc1cc(C)nc(NS(=O)(=O)c2ccc(NC(=S)NC(=O)C3CCCC3)cc2)n1`, the “activity change, negative = cytotoxicity” value was -1.38%. `CCC(=O)N1[C@H](CN(C(C)C)S(C)(=O)=O)[C@H](c2ccccc2)[C@@H]1CO`: the “activity change, negative = cytotoxicity” value is 2.4%. Consider `COC(=O)C[C@@H]1CC[C@@H]2[C@@H](COc3ccc(NS(=O)(=O)c4ccccc4F)cc3C(=O)N2C)O1`, for which the “activity change, negative = cytotoxicity” value was 5.53%.

Consider `CCC(=O)N1[C@H](CN(CC)C(=O)c2ccccc2)[C@@H](c2ccccc2)[C@@H]1CO`, for which the “activity change, negative = cytotoxicity” value was -9.62%.

Regarding `Cc1cccc(NC(=O)Nc2ccc3c(c2)C(=O)N(C)[C@H]2CC[C@@H](CC(=O)NCc4ccccc4Cl)O[C@H]2CO3)c1`, the “activity change, negative = cytotoxicity” value was -11.4%. As to `CCC(=O)NC[C@H]1[C@H](c2ccc(C3=CCCC3)cc2)[C@H](CO)N1C(C)=O`, the “activity change, negative = cytotoxicity” value was -5.92%. To `CCC(=O)N1[C@H](CO)[C@H](c2ccccc2)[C@H]1CNC(=O)CN1CCOCC1` belongs -16.4%; to `CCCNC(=O)C[C@H]1CC[C@@H]2[C@H](COc3ccc(NS(=O)(=O)c4ccccc4C)cc3C(=O)N2C)O1`, -4.31% [at 23.5 µM]. On to `O=C(Nc1ccc(F)cc1)N1C[C@H]2[C@@H](c3ccccc31)[C@H](CO)N2C(=O)c1ccncc1`, for which the “activity change, negative = cytotoxicity” value was -3.65%. Consider `COc1ccc(NC(=O)COC(=O)CCCc2c[nH]c3ccccc23)cc1`, for which the “activity change, negative = cytotoxicity” value is 1.82%. Take `O=C(c1cccc(F)c1)N1C[C@@H]2[C@H](c3ccccc31)[C@H](CO)N2C(=O)Cc1ccccc1`: the “activity change, negative = cytotoxicity” value was -12.1%.

With `CO[C@H]1CN(C)C(=O)c2cc(NC(C)=O)ccc2OC[C@@H](C)N(C(=O)CC2CC2)C[C@H]1C`, the “activity change, negative = cytotoxicity” value was -21.5%.

As for `COCC(=O)NC[C@H]1N[C@H](CO)[C@H]1c1ccc(C2=CCCC2)cc1`, the “activity change, negative = cytotoxicity” value is -5.57%.

In the case of `O=C(CSc1nc2ccccc2s1)N1CCOCC1`, the “activity change, negative = cytotoxicity” value is -6.56%. For `CCNC(=O)C[C@@H]1CC[C@H]2[C@H](COc3ccc(NC(=O)c4cccc(C(F)(F)F)c4)cc3C(=O)N2C)O1`, the “activity change, negative = cytotoxicity” value was -6.43% [at 23.5 µM]. To `CO[C@H]1CN(C)C(=O)c2ccc(NS(C)(=O)=O)cc2OC[C@H](C)N(C(=O)CN(C)C)C[C@H]1C` belongs -3.42%; to `COc1ccc(-c2ccc(C#N)c(OC(=O)c3c(Cl)cccc3Cl)n2)cc1`, -0.324%; to `C/C=C/c1ccc([C@@H]2[C@@H](CO)N(S(C)(=O)=O)[C@H]2CN(C)C(=O)CC)cc1`, -8.55%. With `CCCC#Cc1ccc2c(c1)O[C@H](CN(C)C(=O)c1ccncc1)[C@H](C)CN([C@@H](C)CO)S2(=O)=O`, the “activity change, negative = cytotoxicity” value was 2.83%. To `CCCCCn1c(=O)[nH]c2cc(C(=O)NCCN3C(C)CCCC3C)ccc2c1=O` (stereo not given) belongs -0.956%. Consider `C[C@H]1CN([C@@H](C)CO)C(=O)c2cc(C#Cc3cccnc3)cnc2O[C@H]1CN(C)S(=O)(=O)c1ccccc1F`, for which the “activity change, negative = cytotoxicity” value was -5.37%. For the compound `CCOC(=O)C1CN(S(=O)(=O)c2ccccc2)CCN1S(=O)(=O)c1ccccc1` (stereo not given), the “activity change, negative = cytotoxicity” value is -5.76%. `CN1C(=O)c2cc(NC(=O)c3cccc(F)c3)ccc2OC[C@H]2O[C@H](CC(=O)O)CC[C@H]21`: the “activity change, negative = cytotoxicity” value was 1.11%.
